This is an account of results in PubChem BioAssay AID2129 (The Scripps Research Institute Molecular Screening Center, 2009).

Among all 320,000 compounds or so, about 2,200 (0.69%) were called active.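 The calls were made as follows: active = inhibition above the mean of all tested compounds plus 3 SD, cutoff set per campaign (cut at about 30% in these data); inactive = the rest.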 The sample as a whole holds a higher share of actives than the screen did.

The target of the assay is Bcl-2-like protein 1 (Homo sapiens) (UniProt Q07817). The experiment in a line: inhibitors of human Bcl-xL, primary screen, biochemical, fluorescence polarization, HTS (AID 2129).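 Also: 0% = DMSO wells and 100% = unlabeled Bim-BH3 peptide competitor; inhibitors lower millipolarization by displacing the labeled peptide.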 The settings on record: GST-Bcl-xL / FITC-Bim BH3 peptide fluorescence polarization; at 10.9 µM; hits give high values. On the technique in general: Fluorescence polarisation rises when a labelled molecule tumbles more slowly, as on binding a larger partner.
Chain of Bcl-2-like protein 1 (Homo sapiens) (Q07817 whole entry, looked up): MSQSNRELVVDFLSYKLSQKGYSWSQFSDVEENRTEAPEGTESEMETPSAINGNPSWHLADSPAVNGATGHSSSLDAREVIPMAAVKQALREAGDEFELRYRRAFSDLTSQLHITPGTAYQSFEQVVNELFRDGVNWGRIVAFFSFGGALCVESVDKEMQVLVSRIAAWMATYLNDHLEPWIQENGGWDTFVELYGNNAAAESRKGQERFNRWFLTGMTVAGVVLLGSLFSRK
What is called inhibition is the drop in the measured response relative to a control, in per cent. Take `Cc1oc2c(C)c3oc(=O)c(CC(=O)N[C@@H](CC(C)C)C(=O)N[C@@H](Cc4ccccc4)C(=O)O)c(C)c3cc2c1C`: the inhibition is 10.3% (inactive). On to `CCN(CC)CCNc1nc(-c2ccc(OC(F)F)cc2)c(C)s1`, for which the inhibition was 4.61% (inactive). For `O=c1[nH]c(=O)c2nc3ccccc3nc2[nH]1`, the inhibition is 33.4% (active). As for `COc1ccc(C(=O)N2CCCC(C(=O)c3ccccc3OC)C2)cc1OC` (stereo not drawn), the inhibition was 2.42% (inactive). For the compound `COc1ccc(NC(=O)CN(C)C(=O)c2cc(-c3ccc(C)o3)nc3ccccc23)cc1`, the inhibition is 1.46% (inactive).

On to `CC(C)(C)c1ccc(/C=C2\Oc3c(ccc(O)c3CN3CCN(CCO)CC3)C2=O)cc1`, for which the inhibition is 53.5% (active). As for `CCCc1cc(=O)[nH]c(SCC(=O)N2CCN(S(=O)(=O)c3ccc(C)cc3C)CC2)n1`, the figure is 3.73% (inactive); as for `O=C(CSc1n[nH]c(-c2cccnc2)n1)Nc1ccc(Cl)cc1`, 2.31% (inactive); as for `Fc1ccccc1/C=N/Nc1cc(N2CCCCC2)ncn1`, 1.94% (inactive).

As to `Cc1cc(NC(=O)CSc2nc3c(cc2C#N)CCCCC3)no1`, the inhibition was 0.61% (inactive). Consider `O=C(C1CCN(S(=O)(=O)c2ccc(Br)s2)CC1)N1CCN(C2CCCCC2)CC1`, for which the inhibition was 3.57% (inactive). `CCOC(=O)C1=C(O)/C(=C/c2ccc(OCC(=O)Nc3ccc(C)cc3)cc2)N=C1C`: the inhibition is -2.9% (inactive). In the case of `CCOC(=O)N1CCN(Cc2nnc(-c3ccccc3Cl)o2)CC1`, the inhibition is -2.11% (inactive).

As to `CCN(CC)c1ccc(C(=O)Nn2c(C)nc3ccccc3c2=O)cc1`, the inhibition was 5.43% (inactive). As for `Cc1ccc(OCCCC(=O)Nc2ccc3c(c2)OCCO3)cc1`, the inhibition is -5.28% (inactive). For `Cc1c(-c2ccccc2)nc(N)c(C#N)c1-c1cccs1`, the inhibition was 8.08% (inactive).

On to `O=C(COc1ccc(Cl)cc1)NCCS(=O)(=O)N1CCN(c2ccc(F)cc2)CC1`, for which the inhibition is 5.68% (inactive). Regarding `CC(C)=CCCC(C)CN1CCC(n2nccc2NC(=O)c2ccccc2)CC1` (stereo not drawn), the inhibition is 3.8% (inactive).

As for `Cc1ccc2nc(SCC(=O)N3CC(C)OC(C)C3)nc(=O)n2c1` (stereo not drawn), the inhibition is 5.27% (inactive).

As for `CCC1CCCCN1C(=O)CSc1nc2c(c(=O)n1C)SC(C)C2` (stereo not drawn), the inhibition is 2.98% (inactive). As for `COc1cc(C(=O)NCc2cc3cc(Cl)ccc3n2C)cc(OC)c1OC`, the inhibition is 1.45% (inactive). For `Cc1ccc(C(=O)NC(=S)Nc2ccccc2C)cc1`, the inhibition was 2.65% (inactive). Consider `O=C1COc2ccc(C(=O)CSc3ccc(Br)cc3)cc2N1`, for which the inhibition is 1.67% (inactive).

With `CN1c2ccc(C=O)c3c(C=O)ccc(c23)N(C)C1(C)C`, the inhibition was 144% (active). Turning to `Cc1c(CN2CCCCC2)c(O)n(CCO)c(=O)c1C#N`, the inhibition was 21.4% (inactive). For `Cc1cccn2c(=O)c3cc(C(=O)NCCN4CCOCC4)c(=N)n(Cc4cccnc4)c3nc12` the value was 48.6% (active). Consider `Cn1nccc1/C=N\NC(=O)c1ccc(Cl)cc1`, for which the inhibition is 7.38% (inactive). Regarding `CCCc1nc2scc(-c3ccc(C)cc3)c2c(=O)n1N`, the inhibition is 1.66% (inactive).

In the case of `Cc1cnc(C(=O)Oc2cccc(Cl)c2Cl)cn1`, the inhibition is 9.01% (inactive).

With `COc1cc(C(=O)N2C(=O)c3cccc(N)c3C2=O)cc(OC)c1OC`, the inhibition is 11.8% (inactive). `COCCOC(=O)c1sc(=S)n(CCOC)c1N`: the inhibition is 90.3% (active). In the case of `O=c1onc(-c2c(F)cccc2F)n1-c1ccccc1Cl`, the inhibition was 3.32% (inactive). Regarding `CN(C)S(=O)(=O)c1ccc(Cl)c(NC(=O)COC(=O)CC(NC(N)=O)c2ccc(Cl)cc2)c1` (stereo not drawn), the inhibition was -5.65% (inactive). In the case of `COc1ccc(C2C3=C(CCCC3=O)N(CC(=O)O)C3=C2C(=O)CCC3)cc1`, the inhibition was 7.5% (inactive). As for `O=C(C1=C(O)C(=O)N(Cc2ccccc2)C1c1ccco1)c1ccco1` (stereo not drawn), the figure is 7.06% (inactive); as for `NS(=O)(=O)c1ccc(NC(=O)COC(=O)c2c3c(nc4ccccc24)/C(=C\c2ccc4c(c2)OCO4)CCC3)cc1`, 34.1% (active).

For `Cc1nc([N+](=O)[O-])c(NCCCO)n1Cc1ccccc1`, the inhibition was 8.64% (inactive). Regarding `CCOc1ccc2[nH]c(=O)c(CN(Cc3nnnn3CCc3ccccc3)CC3CCCO3)cc2c1` (stereo not drawn), the inhibition was 0.19% (inactive). Consider `O=C(C1=C(O)C(=O)N(c2ncccn2)C1c1cccs1)c1ccco1` (stereo not drawn), for which the inhibition is 94.5% (active).

For `COc1ccc(C(=O)N(CCN2CCOCC2)CC(=O)NC2CCCC2)cc1OC`, the inhibition was -2.67% (inactive). Consider `O=[N+]([O-])c1ccc(N2CCNCC2)cc1NCc1cccnc1`, for which the inhibition is -23.7% (inactive).

Take `CC1CCN(C(=O)COC(=O)c2cc(S(=O)(=O)N3CCOCC3)ccc2Cl)CC1`: the inhibition is -2.49% (inactive).

Turning to `Cc1ccc(C(=O)CCC(=O)N(C)CC(=O)Nc2c(Cl)cccc2Cl)cc1`, the inhibition was -0.97% (inactive).

Take `Cc1cccc(C)c1NC(=O)CN(C)C(=O)CCC(=O)c1ccccc1`: the inhibition is 7.72% (inactive). On to `CCCCOP(=O)(c1ccc(N(C)C)cc1)C(O)c1cc(OC)ccc1OC` (stereo not drawn), for which the inhibition was 5.82% (inactive). As to `CCc1ccccc1NC(=O)NCCN1CCCCC1`, the inhibition was 5.44% (inactive). Turning to `COc1ccccc1NC(=O)C[n+]1ccccc1`, the inhibition was -1.13% (inactive). As for `Cc1ccc(C(=O)N2CCCC2)c(F)c1F`, the inhibition was 8.05% (inactive). As for `CN(CCOc1ccccc1)C(=O)c1cc(-c2ccco2)nc2ccccc12`, the figure is 30.5% (active); as for `Cc1nn(-c2cc(Cl)ccc2N)c(=O)c2ccccc12`, -0.7% (inactive).

With `O=c1[nH]c(=S)[nH]c2[nH]c(=S)[nH]c12`, the inhibition was 44% (active). Turning to `CCN(c1ccccc1)S(=O)(=O)c1ccc(OCC(=O)N2CCCC2)cc1`, the inhibition is 3.8% (inactive). Take `COc1cccc(NC(=S)N(CCc2c(C)[nH]c3ccccc23)Cc2ccco2)c1`: the inhibition is -0.26% (inactive). Take `Cc1ccc(CNS(=O)(=O)c2ccc3c(c2)N(C)CCO3)cc1`: the inhibition was 8.25% (inactive). Regarding `CSCCC(NC(=O)c1ccco1)C(=O)OCC(=O)Nc1ncc(Cl)c(C)c1Cl` (stereo not drawn), the inhibition is 17.7% (inactive).

Turning to `COc1ccc(CN2CCCC(N3CCc4ccccc4C3)C2)c(O)c1` (stereo not drawn), the inhibition was -3.09% (inactive). Take `O=C(C1=C(O)C(=O)N(Cc2ccccc2)C1c1cccnc1)c1ccco1` (stereo not drawn): the inhibition was 3.45% (inactive). In the case of `CC1(C)Cc2c(C#N)c(SCc3nc4ccccc4[nH]3)nc(N3CCOCC3)c2CO1`, the inhibition is 6.67% (inactive).

Regarding `CCOC(=O)c1ccccc1CN1C(=O)c2ccccc2S1(=O)=O`, the inhibition is 4.12% (inactive). With `O=C1c2ccccc2C(=O)c2c1cccc2N1CCN(C/C=C/c2ccccc2)CC1`, the inhibition was 20.9% (inactive). In the case of `COc1ccccc1CCNC(=O)c1c(C)nn(CC(C)C)c1Cl`, the inhibition is 3.1% (inactive).

With `CC(=O)C[C@@H](O)CC(=O)[C@H]1OC(=O)CCCCCCc2ccccc21`, the inhibition is 0.52% (inactive). Turning to `CN(C)c1ccc(Nc2c3c4c(cccc4n(C)c2=O)C(=O)c2ccccc2-3)cc1`, the inhibition is 54.3% (active).

As for `CC1CCCCC1NC(=O)/C(C#N)=C/C=C/c1ccccc1[N+](=O)[O-]` (stereo not drawn), the inhibition was 7.36% (inactive). With `C[n+]1ccc(C(=O)NCc2ccccc2)cc1`, the inhibition is -12.9% (inactive). For `CC(C)c1ccc(NC(=S)NNc2ccc(Cl)c(C(=O)O)c2)cc1` the value was 115% (active); for `COc1cc(/C=C2\CCCc3c2nc2ccccc2c3C(=O)O)cc(Cl)c1O`, 9.54% (inactive). `O=[N+]([O-])c1c(NCCO)cc(Sc2nc3ccccc3s2)c2nonc12`: the inhibition is 38.8% (active). In the case of `CSc1c(SCc2ccccc2)cnn(Cc2ccccc2)c1=O`, the inhibition is 145% (active). On to `c1ccc(CSc2nnc(-c3ccco3)c(-c3ccco3)n2)cc1`, for which the inhibition was 33.4% (active). For `COC(=O)c1ccc(SCc2ccccc2)nc1` the value was 6.87% (inactive). For the compound `COc1ccc(OCC(O)CN(C)C(=O)C(C)Oc2ccccc2)cc1` (stereo not drawn), the inhibition was -1.74% (inactive). On to `N#C/C(=C(/O)COC(=O)COc1ccc(Cl)cc1)c1nc2ccccc2[nH]1`, for which the inhibition is -9.4% (inactive). `NC(=O)CC(NC(=O)Cc1cccc2ccccc12)c1ccc(NCc2cc(F)ccc2F)c([N+](=O)[O-])c1` (stereo not drawn): the inhibition is -3.93% (inactive).

For `Cn1c(C(=O)N2CCCC(C(=O)NCc3ccccc3)C2)cc2sccc21` (stereo not drawn), the inhibition is 3.21% (inactive). As for `C[n+]1ccccc1C1CCCC/C1=N\Nc1ccc([N+](=O)[O-])cc1[N+](=O)[O-]` (stereo not drawn), the inhibition was -14.1% (inactive).

For `CN(CCO)S(=O)(=O)c1ccc2c(c1)C(=O)c1cc(S(=O)(=O)N(C)CCO)ccc1-2`, the inhibition is 1.55% (inactive). As to `CCCn1c(C2CCCN2c2nc(-c3ccc(C)cc3)cs2)nc2cc(Cl)c(N3CCCCC3)cc21` (stereo not drawn), the inhibition is 76.7% (active).

For the compound `Cc1cc2oc3ccc(NCCC4CCCN4C)cc3c(=O)c2cc1C` (stereo not drawn), the inhibition is 40.9% (active). For `Cc1ccc(S(=O)(=O)N(Cc2ccc(Cl)cc2)c2ccccc2C(=O)NCc2cccnc2)cc1` the value was 0.59% (inactive); for `C/C(=N\NC(=O)c1ccoc1C)c1ccccc1O`, 4.04% (inactive); for `CCCCCCCCCOC1OC(CO)C(O)C(O)C1NC(C)=O` (stereo not drawn), 0.06% (inactive). Consider `CC(=O)C1=C(C)NC(C)=C(C(C)=O)C1c1cn(-c2ccccc2)nc1-c1cccs1`, for which the inhibition was -1.97% (inactive).

As for `Cc1ccc(S(=O)(=O)Nc2nc3ccccc3nc2N2CCc3ccccc3C2)cc1`, the inhibition was 6.46% (inactive).

`CCN(CC)c1ccc2oc(=O)c(C)nc2c1`: the inhibition was 31.2% (active).

Consider `O=C(CNC(=O)c1ccc(F)cc1)c1ccccc1`, for which the inhibition is -1.14% (inactive). As for `COCCN1C=C2C(=O)C(C)(OC(=O)C3CCCC3)C(=O)C=C2C=C1c1ccsc1` (stereo not drawn), the figure is 34.2% (active); as for `O=C(N/N=C/c1sc(N2CCCCC2)nc1-c1cccs1)c1cccnc1`, -12.1% (inactive); as for `COc1ccc(C#Cc2c(-c3ccc(OC)cc3)oc3ccc(-c4ccc5c(c4)OCO5)cc23)cc1`, -0.02% (inactive). On to `COc1ccc(CNc2nnnn2C)cc1`, for which the inhibition was -1.64% (inactive). For the compound `Cc1ccsc1CNn1cnnc1SCc1ccccc1F`, the inhibition is -10.8% (inactive).

With `O=C1c2ccccc2-c2ncnc3c(N4CCOCC4)cc(N4CCOCC4)c1c23`, the inhibition is 48.5% (active). For the compound `CCOC(=O)c1c(NC(=O)/C=C/c2ccco2)sc(C)c1C`, the inhibition was 0.59% (inactive).
